Several values for one entry are separate records, joined by “and”; a condition that tells them apart may be missing. Identical values can stand only once. Records with an inconclusive call do not appear. Where a structure was tested more than once in an assay, its records may differ in their call. Activity calls are given as the source filed them. Unless noted, calls follow the shape of the dose curve; as a rule, active = well fitted curve in the direction sought with a large enough effect in the repeat runs; inconclusive = weak or mixed curves; inactive = no such curve, though single readings can be large; an effect the other way counts as inactive or inconclusive.
Columns and labels:
[1] = qHTS assay for small molecules that induce genotoxicity in human embryonic kidney cells expressing luciferase-tagged ATAD5 (AID 651632); also: nearly all actives have a fitted effect of over 15% in size
Procedure, shortened: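 DMSO vehicle served as the control. HEK293T reporter cells, 16 hr at 37C, then 30 min Amplite at room temperature; ATAD5 induction is measured as luciferase activity.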

[2] = qHTS assay for small molecule agonists of the p53 signaling pathway - cell viability (AID 651633; calls by dose curve; also: nearly all actives have a fitted effect of over 30% in size; also: potency is read from the fitted curve at half-maximal effect)
Procedure, shortened: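 p53RE-bla cells were treated with compound for 16 hours at 37 C. Cytotoxicity was then measured as CellTiter-Glo luminescence after 30 min at room temperature.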

[3] = qHTS assay for small molecules that induce genotoxicity in human embryonic kidney cells expressing luciferase-tagged ATAD5 - cell viability (AID 651634; calls by dose curve; also: nearly all actives have a fitted effect of over 25% in size; also: potency is read from the fitted curve at half-maximal effect)
Procedure, shortened: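 Here HEK293T cells with the ATAD5 luciferase reporter are incubated with test compounds for 15.5 hr, and cytotoxicity is then gauged by measuring protease activity in live cells using fluorescence.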

[4] = qHTS assay to test for compound auto fluorescence at 590 nm (red) in HepG2 cells (AID 720674)
Procedure, shortened: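 Seeding: 2,000 HepG2 cells/well, MEM/10% FBS, overnight 37 C. Dosing: compound vs DMSO. Incubation: 1 hr, 37 C, 5% CO2. Read: fluorescence 540 ex/590 em, Rose Bengal sodium as red reference.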

[5] = qHTS assay to test for compound auto fluorescence at 535 nm (green) in HepG2 cells (AID 720675)
[6] = qHTS assay to test for compound auto fluorescence at 460 nm (blue) in HEK293 cells (AID 720678)
Procedure, shortened: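 Intrinsic compound fluorescence is recorded in live HEK293 cultures after overnight incubation at 37C, 5% CO2, using excitation 405 nm and emission 460 nm. Values are referenced to triamterene.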

[7] = qHTS assay to test for compound auto fluorescence at 590 nm (red) in HEK293 cells (AID 720679)
Procedure, shortened: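 Red autofluorescence, HEK293 cells: 2,000 cells/well; attach 4-5 hr 37C; add 23 nL cpd or DMSO; incubate o/n 37C 5% CO2; read Ex540/Em590; Rose Bengal sodium reference.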

[8] = qHTS assay to test for compound auto fluorescence at 535 nm (green) in HEK293 cells (AID 720680)
[9] = qHTS assay to test for compound auto fluorescence at 460 nm (blue) in HEK293 cell free culture (AID 720681)
Procedure, shortened: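 Compounds were added to cell-free DMEM with 10% FBS and fluorescence read directly. The blue channel used 405 nm excitation and 460 nm emission, with triamterene as the reference fluorophore.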

[10] = qHTS assay to test for compound auto fluorescence at 535 nm (green) in HEK293 cell free culture (AID 720682)
Procedure, shortened: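 No cells present: wells hold DMEM supplemented with 10% FBS, into which compound or vehicle is pinned. Green emission is then recorded (485 nm excitation, 535 nm emission) and scaled to fluorescein.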

[11] = qHTS assay to test for compound auto fluorescence at 590 nm (red) in HEK293 cell free culture (AID 720683)
Procedure, shortened: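 Cell-free wells of DMEM with 10% FBS received compound, and intrinsic fluorescence was read at excitation/emission 540/590 nm. Values expressed as equivalence to Rose Bengal sodium.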

[12] = qHTS assay to test for compound auto fluorescence at 590 nm (red) in HepG2 cell free culture (AID 720684)
Procedure, shortened: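 Auto fluorescence equivalency versus Rose Bengal sodium, red channel Ex/Em 540/590 nm; compounds in cell-free MEM/10% FBS; DMSO vehicle control.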

[13] = qHTS assay to test for compound auto fluorescence at 460 nm (blue) in HepG2 cell free culture (AID 720685)
Procedure, shortened: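 Cell-free plates of MEM plus 10% FBS received 23 nL compound or DMSO vehicle; blue-channel (405/460 nm) intensity scored against triamterene as reference fluorophore.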

[14] = qHTS assay to test for compound auto fluorescence at 535 nm (green) in HepG2 cell free culture (AID 720686)
[15] = qHTS assay to test for compound auto fluorescence at 460 nm (blue) in HepG2 cells (AID 720687)
Procedure, shortened: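 HepG2 cells in MEM with 10% FBS, attached overnight at 37 C, were exposed to compound or DMSO for 1 hr at 37 C, 5% CO2. Blue fluorescence was read at 405/460 nm, with triamterene as reference fluorophore.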

[16] = qHTS assay for small molecule disruptors of the mitochondrial membrane potential - cell viability (AID 720634; calls by dose curve; also: nearly all actives have a fitted effect of over 20% in size; also: potency is read from the fitted curve at half-maximal effect)
Procedure, shortened: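 Viability of HepG2 cells is scored from ATP content by luminescence; cells are exposed to compound for 1 hr at 37 C and 5% CO2, then dosed with m-MPI dye before the CellTiter-Glo reagent.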

[17] = target: Glucocorticoid receptor (Homo sapiens) (UniProt P04150); assay: qHTS assay to identify small molecule antagonists of the glucocorticoid receptor (GR) signaling pathway (AID 720692; active = well fitted inhibition curve with a large enough effect in the signal ratio in the repeat runs, not every such curve was filed as active; the % refers to the signal ratio; also: potency is read from the fitted curve at half-maximal effect)
Procedure, shortened: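 In a 1536-well cell format, compounds were added 4 h after seeding GR-bla HeLa cells, together with dexamethasone at 5 nM final; reporter activity was measured by FRET-substrate fluorescence following 18 h at 37 C.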

[18] = target: Glucocorticoid receptor (Homo sapiens) (UniProt P04150); assay: qHTS assay to identify small molecule agonists of the glucocorticoid receptor (GR) signaling pathway (AID 720691; active = well fitted activation curve with a large enough effect in the signal ratio in the repeat runs, not every such curve was filed as active; the % refers to the signal ratio)
Procedure, shortened: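 Compounds in DMSO, alongside positive controls, were added to GR-bla HeLa reporter cells and incubated 18 h at 37 C; GRE-driven beta-lactamase was detected by fluorescence after 2 h with FRET substrate at room temperature.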

[19] = qHTS assay for small molecule disruptors of the mitochondrial membrane potential (AID 720635); also: potency is read from the fitted curve at half-maximal effect
Procedure, shortened: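 HepG2 cells exposed to compound 1 hr at 37C, then Mito-MPS dye 30 min. Ratio read of aggregate (540/590 nm) versus monomer (490/535 nm) fluorescence.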
% is scaled to controls: 0 for no effect and ±100 for the full control effect.

Chain of Glucocorticoid receptor (Homo sapiens) (P04150 whole entry, looked up): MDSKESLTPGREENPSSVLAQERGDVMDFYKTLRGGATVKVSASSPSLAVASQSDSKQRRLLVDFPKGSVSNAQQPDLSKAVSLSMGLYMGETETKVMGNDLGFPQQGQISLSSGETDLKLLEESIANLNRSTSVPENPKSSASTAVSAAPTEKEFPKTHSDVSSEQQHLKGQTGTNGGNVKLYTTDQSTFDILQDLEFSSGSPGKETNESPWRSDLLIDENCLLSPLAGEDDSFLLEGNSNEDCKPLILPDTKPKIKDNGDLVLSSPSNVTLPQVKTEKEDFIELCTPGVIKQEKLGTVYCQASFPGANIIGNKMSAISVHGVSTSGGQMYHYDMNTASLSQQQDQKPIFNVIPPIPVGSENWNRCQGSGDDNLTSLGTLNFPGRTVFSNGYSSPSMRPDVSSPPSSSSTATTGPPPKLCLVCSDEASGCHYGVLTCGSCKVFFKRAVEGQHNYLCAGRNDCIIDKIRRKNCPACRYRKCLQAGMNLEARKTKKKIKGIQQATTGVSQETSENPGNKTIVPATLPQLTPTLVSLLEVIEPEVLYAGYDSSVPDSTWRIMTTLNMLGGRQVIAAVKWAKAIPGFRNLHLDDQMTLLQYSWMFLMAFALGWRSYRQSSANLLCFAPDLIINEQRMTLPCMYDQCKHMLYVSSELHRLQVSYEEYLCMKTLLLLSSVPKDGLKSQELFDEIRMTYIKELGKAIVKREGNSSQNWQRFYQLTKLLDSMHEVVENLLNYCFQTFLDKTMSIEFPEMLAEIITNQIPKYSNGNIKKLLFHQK

O=C(O)c1cc(O)c2ccccc2c1O
active: Potency [2] 30.6 µM
inactive: Potency [1] | Potency [3] | Potency [4] | Potency [5] | Potency [6] | Potency [7] | Potency [8] | Potency [9] | Potency [10] | Potency [11] | Potency [12] | Potency [13] | Potency [14] | Potency [15]

Nc1ccc(Oc2ccc(Cl)cc2)cc1
inactive: Potency [1] | Potency [2] | Potency [3] | Potency [16] | Potency [4] | Potency [5] | Potency [6] | Potency [7] | Potency [8] | Potency [9] | Potency [10] | Potency [12] | Potency [13] | Potency [14] | Potency [15]
active: Potency [17] 24 µM

COC1=C(OC)C(=O)C(CCCCCCCCCCO)=C(C)C1=O
inactive: Potency [1] | Potency [3] | Potency [16] | Potency [4] | Potency [5] | Potency [6] | Potency [7] | Potency [8] | Potency [9] | Potency [10] | Potency [11] | Potency [12] | Potency [13] | Potency [14] | Potency [15] | Potency [18]
active: Potency [2] 29.8 µM

CCCC1CCC(=O)CC1
inactive: Potency [1] | Potency [2] | Potency [3] | Potency [16] | Potency [19] | Potency [5] | Potency [6] | Potency [7] | Potency [8] | Potency [9] | Potency [10] | Potency [11] | Potency [12] | Potency [13] | Potency [14] | Potency [15] | Potency [18] | Potency [17]

Cc1cccc(C(=O)O)c1O
inactive: Potency [1] | Potency [2] | Potency [3] | Potency [16] | Potency [19] | Potency [5] | Potency [6] | Potency [7] | Potency [8] | Potency [9] | Potency [10] | Potency [11] | Potency [12] | Potency [13] | Potency [14] | Potency [15] | Potency [18]

O=C1c2ccccc2C(=O)N1SC1CCCCC1
68.5 µM (active) and inactive: Potency [2]
active: Potency [19] 54.4 µM and 48.6 µM
inactive: Potency [1] | Potency [3] | Potency [4] | Potency [5] | Potency [6] | Potency [7] | Potency [8] | Potency [9] | Potency [10] | Potency [12] | Potency [13] | Potency [14] | Potency [15]

CCCCCCCCCCCC(=O)OCC(C)OC(=O)CCCCC(=O)O (stereo not drawn)
inactive: Potency [1] | Potency [2] | Potency [3] | Potency [16] | Potency [19] | Potency [5] | Potency [6] | Potency [7] | Potency [8] | Potency [9] | Potency [10] | Potency [11] | Potency [12] | Potency [13] | Potency [14] | Potency [15] | Potency [18]

CN(C)c1ccc(C(=C2C=CC(=[N+](C)C)C=C2)c2ccc(N(C)C)cc2)cc1
inactive: Potency [1] | Potency [5] | Potency [6] | Potency [7] | Potency [8] | Potency [9] | Potency [10] | Potency [12] | Potency [13] | Potency [14] | Potency [18]
active: Potency [2] 10.6 µM and 9.64 µM and 30.6 µM | Potency [3] 11.9 µM and 21.6 µM and 24.3 µM | Potency [16] 54.2 µM | Potency [19] 139 nM and 30.5 nM and 68.6 nM

c1ccc(C(O[C@@H]2CCCN(CCc3ccc4c(c3)OCO4)C2)c2ccccc2)cc1
inactive: Potency [1] | Potency [2] | Potency [3] | Potency [4] | Potency [5] | Potency [7] | Potency [8] | Potency [9] | Potency [10] | Potency [11] | Potency [12] | Potency [13] | Potency [14] | Potency [15] | Potency [18]

OCC(F)(F)F
inactive: Potency [1] | Potency [2] | Potency [3] | Potency [16] | Potency [4] | Potency [5] | Potency [6] | Potency [7] | Potency [8] | Potency [9] | Potency [10] | Potency [11] | Potency [12] | Potency [13] | Potency [14] | Potency [15] | Potency [18] | Potency [17]

CCOc1ccc2ccccc2c1C(=O)N[C@@H]1C(=O)N2[C@@H]1SC(C)(C)[C@@H]2C(=O)O
inactive: Potency [1] | Potency [2] | Potency [3] | Potency [16] | Potency [19] | fluorescence, relative to Rose Bengal [4] 0.528% [at 18.6 µM] | fluorescence, % of fluorescein control [5] -0.0692% [at 18.6 µM] | fluorescence, % of triamterene [6] 0.458% [at 18.6 µM] | fluorescence, % of fluorescent control [7] 0.326% [at 18.6 µM] | fluorescence, % of fluorescein [8] 0.0057% [at 18.6 µM] | fluorescence, % of fluorescent control [9] 0.309% [at 18.6 µM] | activity change [10] 0.0527% [at 18.6 µM, stronger effect = higher value] | fluorescence, % of Rose Bengal [12] -0.0711% [at 18.6 µM] | fluorescence, % of fluorescent control [13] 0.462% [at 18.6 µM] | fluorescence, % of fluorescein control [14] 0.0405% [at 18.6 µM] | fluorescence, % of fluorescent control [15] 0.172% [at 18.6 µM] | Potency [18]

Cc1c(C)c2c(c(C)c1OC(=O)c1cccnc1)CC[C@@](C)(CCC[C@H](C)CCC[C@H](C)CCCC(C)C)O2
inactive: Potency [1] | Potency [2] | Potency [3] | Potency [16] | Potency [4] | Potency [5] | Potency [7] | Potency [8] | Potency [9] | Potency [10] | Potency [11] | Potency [12] | Potency [13] | Potency [14] | Potency [15]

CCCCCCCCCCC[C@@H](C[C@@H]1OC(=O)[C@H]1CCCCCC)OC(=O)[C@H](CC(C)C)NC=O
inactive: Potency [1] | Potency [2] | Potency [3] | Potency [16] | Potency [4] | Potency [5] | Potency [6] | Potency [7] | Potency [8] | Potency [9] | Potency [10] | Potency [11] | Potency [12] | Potency [13] | Potency [14] | Potency [15] | Potency [18]

CC1(C)CCC[C@]2(C)[C@H]3CCO[C@]3(C)CC[C@@H]12
inactive: Potency [1] | Potency [2] | Potency [3] | Potency [16] | Potency [4] | Potency [5] | Potency [7] | Potency [8] | Potency [9] | Potency [10] | Potency [11] | Potency [12] | Potency [13] | Potency [14] | Potency [15] | Potency [18]

Reference: PubChem BioAssay (Tox21)
